The source of these data is publication PMC5540273 (PLoS ONE, 2017).
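Further: KINOMEscan kinase panel screen.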

The subject of the first test is PRKX. Conditions: concentration: 1 μM, replicates: in singlicate; n = 1.
As to `CSc1ccc(-c2cc3ncnc(SCC(=O)O)c3s2)cc1`, the “%Inh” value was 0%.
The same measure, in the same setting: next, `CCc1nc(-c2cccc(C)c2)c(-c2ccnc(NCc3ccccc3)c2)s1`: 0%.
Same read-out and setting: next, `COCCNC(=O)c1ccc(-c2cc(C(=O)NC3CC3)cc(F)c2C)cc1` [GW868318]: 0%; `COc1ccc(COc2cc(-n3cnc4ccccc43)sc2C(N)=O)cc1` [GSK1024304]: 10%.
The same measure, in the same setting: next, `COc1cc2ncn(-c3cc(OCc4sccc4Cl)c(C(N)=O)s3)c2cc1OC` [GSK448459]: 0%.
Consider `O=C(NCCNc1ccnc(Nc2ccc(F)cc2)n1)c1cc2ccccc2s1` [GSK1379874], for which the “%Inh” value turned out to be 4%.
Still for that read-out and setting: under `Cc1cccc(-c2nc(Nc3ccc4ncsc4c3)c3ccccc3n2)n1` [GW867588] stands 0%.
The same measure, in the same setting: under `c1ccc(-c2n[nH]cc2-c2ccnc3ccccc23)nc1` [GW271431] stands 0%; under `O=C(NCCNc1ccnc(Nc2ccc(F)cc2)n1)Nc1ccccc1F` [GSK1379880], 9%; under `Cc1nnc(-c2ccc3occ(-c4ccc(C(C)O)cc4)c3c2)o1` (stereo not shown), 0%.
Same read-out and setting: under `NS(=O)(=O)c1cccc(-c2ccc3nccc(-c4cccc(S(N)(=O)=O)c4)c3c2)c1` [GW867253] stands 0%; under `CCCCCc1nc2c(N)ncnc2n1CCCCC` [SKF-97255], 0%.
Consider `Cl.Oc1cccc(Nc2ccnc3cc(-c4ccncc4)ccc23)c1` [GW494601], for which the “%Inh” value is 0%.
Same read-out and setting: next, `Fc1ccc(-c2ncn(CCCN3CCOCC3)c2-c2cccnc2)cc1` [SB-211743]: 0%.
Still for that read-out and setting: next, `Cc1ccc(C(=O)NCC(N)=O)cc1-n1c(C)cc(OCc2ccc(F)cc2F)c(Br)c1=O`: 22%; `NS(=O)(=O)CCc1cccc(Nc2nccc(-c3c(-c4cccc(NC(=O)c5c(F)cccc5F)c4)nn4ccccc34)n2)c1` [GSK336735]: 13%; `COC(=O)Nc1nc2cc(Oc3ccc(NC(=O)Nc4cc(F)ccc4F)cc3)ccc2[nH]1.Cl` [GW701424]: 0%.
Same read-out and setting: next, `Cc1cn2c(=O)cc(N3CCOCC3)nc2n1Cc1cccc(Cl)c1Cl` [GSK2334006]: 24%; `N#Cc1c(N2CCOCC2)sc(-c2ccn[nH]2)c1-c1ccc(Cl)cc1`: 12%.
Turning to `Cc1cccc(Cn2ccn3c(=O)cc(N4CCOCC4)nc23)c1` [GSK2297542], the “%Inh” value turned out to be 23%.
As to `COc1ccc(CNC(=O)NC2CCN(c3ccnc(Nc4ccc(OC)cc4)n3)C2)cc1` (stereo not shown) [GSK1379727], the “%Inh” value is 11%.
Take `c1ccc(-c2cc(-c3c[nH]nc3-c3ccccn3)ccn2)cc1` [GW576604]: the “%Inh” value is recorded as 0%.
Same read-out and setting: next, `COc1cc2c(cc1OCCN1CCN(C)CC1)ncc1c3ccc(C#N)cc3[nH]c21`: 19%; `COc1ccc(Nc2nccc(N3CCC(NC(=O)Nc4cccc(C(C)=O)c4)C3)n2)cc1` (stereo not shown) [GSK1379731]: 24%.
`Cc1ccc(NC(=O)c2ccnc(N3CCN(C)CC3)c2)cc1-c1ccc(C(=O)NCC2CC2)cc1` [GW775604]: the “%Inh” value turned out to be 0%.
With `Cc1c(Cn2c(C)nn3c(=O)cc(N4CCOC(C)C4)nc23)cccc1C(F)(F)F` (stereo not shown) [GSK2344444], the “%Inh” value amounted to 3%.
Consider `O=C(NCCCN1CCOCC1)c1cccc(Nc2nccc(Nc3ccc(Oc4ccccc4)cc3)n2)c1` [GW663929], for which the “%Inh” value worked out at 17%.
On the same count and under the same terms, next, `Nc1nc(-c2ccc3c(N)n[nH]c3c2)cc(N2CCCC2)n1` [GSK2227430]: 1%; `Nc1nccc(-c2c(-c3ccc(F)cc3)ncn2C2CCN(CC(F)(F)F)CC2)n1` [SB-236560]: 0%; `COc1ccc(S(=O)(=O)NC2CCN(c3cc(C)nc(Nc4cccc(C#N)c4)n3)CC2)cc1.O=C(O)C(F)(F)F` [GSK1653539]: 0%.
As for `CN(C1=C(c2ccccc2)C(=O)NC1=O)c1ccccc1` [SB-334860], the “%Inh” value is reported as 2%.
On the same count and under the same terms, next, `CN1c2ccc(CNc3ccc(F)cc3)cc2-c2c(cnn2C)S1(=O)=O`: 0%; `Cl.Cl.Cl.Fc1ccc(-c2ncn(C3CCNCC3)c2-c2ccnc(Nc3ccccc3)n2)cc1` [SB-238039]: 0%; `COc1cc(Nc2nccc(N3CCC(NC(=O)c4cccc(NC(C)=O)c4)C3)n2)cc(OC)c1OC` (stereo not shown) [GSK1379754]: 27%.

The test system of a further test is PRP4. The following applies: concentration: 1 μM, replicates: in singlicate; n = 1.
With `CSc1ccc(-c2cc3ncnc(SCC(=O)O)c3s2)cc1`, the “%Inh” value is reported as 0%.
With `CCc1nc(-c2cccc(C)c2)c(-c2ccnc(NCc3ccccc3)c2)s1`, the “%Inh” value is listed as 6%.
Turning to `COCCNC(=O)c1ccc(-c2cc(C(=O)NC3CC3)cc(F)c2C)cc1` [GW868318], the “%Inh” value amounted to 0%.
Take `COc1ccc(COc2cc(-n3cnc4ccccc43)sc2C(N)=O)cc1` [GSK1024304]: the “%Inh” value is recorded as 11%.
On to `COc1cc2ncn(-c3cc(OCc4sccc4Cl)c(C(N)=O)s3)c2cc1OC` [GSK448459], for which the “%Inh” value is 26%.
As to `O=C(NCCNc1ccnc(Nc2ccc(F)cc2)n1)c1cc2ccccc2s1` [GSK1379874], the “%Inh” value is 49%.
Turning to `Cc1cccc(-c2nc(Nc3ccc4ncsc4c3)c3ccccc3n2)n1` [GW867588], the “%Inh” value came to 0%.
Consider `c1ccc(-c2n[nH]cc2-c2ccnc3ccccc23)nc1` [GW271431], for which the “%Inh” value is listed as 5%.
Still for that read-out and setting: next, `O=C(NCCNc1ccnc(Nc2ccc(F)cc2)n1)Nc1ccccc1F` [GSK1379880]: 21%; `Cc1nnc(-c2ccc3occ(-c4ccc(C(C)O)cc4)c3c2)o1` (stereo not shown): 0%.
On the same count and under the same terms, under `NS(=O)(=O)c1cccc(-c2ccc3nccc(-c4cccc(S(N)(=O)=O)c4)c3c2)c1` [GW867253] stands 0%; under `CCCCCc1nc2c(N)ncnc2n1CCCCC` [SKF-97255], 3%; under `Cl.Oc1cccc(Nc2ccnc3cc(-c4ccncc4)ccc23)c1` [GW494601], 34%.
As to `Fc1ccc(-c2ncn(CCCN3CCOCC3)c2-c2cccnc2)cc1` [SB-211743], the “%Inh” value stood at 0%.
Take `Cc1ccc(C(=O)NCC(N)=O)cc1-n1c(C)cc(OCc2ccc(F)cc2F)c(Br)c1=O`: the “%Inh” value turned out to be 0%.
On to `NS(=O)(=O)CCc1cccc(Nc2nccc(-c3c(-c4cccc(NC(=O)c5c(F)cccc5F)c4)nn4ccccc34)n2)c1` [GSK336735], for which the “%Inh” value was determined as 18%.
As for `COC(=O)Nc1nc2cc(Oc3ccc(NC(=O)Nc4cc(F)ccc4F)cc3)ccc2[nH]1.Cl` [GW701424], the “%Inh” value was 62%.
Take `Cc1cn2c(=O)cc(N3CCOCC3)nc2n1Cc1cccc(Cl)c1Cl` [GSK2334006]: the “%Inh” value is 0%.
For the compound `N#Cc1c(N2CCOCC2)sc(-c2ccn[nH]2)c1-c1ccc(Cl)cc1`, the “%Inh” value was determined as 56%.
On the same count and under the same terms, under `Cc1cccc(Cn2ccn3c(=O)cc(N4CCOCC4)nc23)c1` [GSK2297542] stands 1%.
On the same count and under the same terms, under `COc1ccc(CNC(=O)NC2CCN(c3ccnc(Nc4ccc(OC)cc4)n3)C2)cc1` (stereo not shown) [GSK1379727] stands 23%; under `c1ccc(-c2cc(-c3c[nH]nc3-c3ccccn3)ccn2)cc1` [GW576604], 22%.
Same read-out and setting: next, `COc1cc2c(cc1OCCN1CCN(C)CC1)ncc1c3ccc(C#N)cc3[nH]c21`: 79%; `COc1ccc(Nc2nccc(N3CCC(NC(=O)Nc4cccc(C(C)=O)c4)C3)n2)cc1` (stereo not shown) [GSK1379731]: 0%.
On to `Cc1ccc(NC(=O)c2ccnc(N3CCN(C)CC3)c2)cc1-c1ccc(C(=O)NCC2CC2)cc1` [GW775604], for which the “%Inh” value turned out to be 0%.
Same read-out and setting: next, `Cc1c(Cn2c(C)nn3c(=O)cc(N4CCOC(C)C4)nc23)cccc1C(F)(F)F` (stereo not shown) [GSK2344444]: 0%; `O=C(NCCCN1CCOCC1)c1cccc(Nc2nccc(Nc3ccc(Oc4ccccc4)cc3)n2)c1` [GW663929]: 21%; `Nc1nc(-c2ccc3c(N)n[nH]c3c2)cc(N2CCCC2)n1` [GSK2227430]: 46%.
Consider `Nc1nccc(-c2c(-c3ccc(F)cc3)ncn2C2CCN(CC(F)(F)F)CC2)n1` [SB-236560], for which the “%Inh” value was 7%.
On the same count and under the same terms, next, `COc1ccc(S(=O)(=O)NC2CCN(c3cc(C)nc(Nc4cccc(C#N)c4)n3)CC2)cc1.O=C(O)C(F)(F)F` [GSK1653539]: 3%; `CN(C1=C(c2ccccc2)C(=O)NC1=O)c1ccccc1` [SB-334860]: 0%.
The same measure, in the same setting: under `CN1c2ccc(CNc3ccc(F)cc3)cc2-c2c(cnn2C)S1(=O)=O` stands 11%; under `COc1cc(Nc2nccc(N3CCC(NC(=O)c4cccc(NC(C)=O)c4)C3)n2)cc(OC)c1OC` (stereo not shown) [GSK1379754], 20%.
